# According to PubChem BioAssay AID2113 (National Center for Advancing Translational Sciences (NCATS), 2009):
# “And” between values parts separate entries of the source, which are not always exact repeats. Equal values may be shown once. Results filed as inconclusive are left out. A call without a number means that no potency is given here. The source made the active and inactive calls. Calls follow the shape of the dose curve; as a rule, active = well fitted curve in either direction with a large enough effect; inconclusive = small, poorly fitted or top-dose-only effect; inactive = no such curve, though single readings can be large or run the other way.
# Target: Lysosomal alpha-glucosidase (Homo sapiens) (UniProt P10253)
# Assay: Confirmation of Inhibitors and Activators of Human alpha-Glucosidase From Spleen Homogenate;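 as to potency: fluorescence of 4-methylumbelliferone released from a fluorogenic glucopyranoside substrate at pH 5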
# Details: alpha-glucosidase enzyme activity; series mostly up to 60.5 µM
# Summary of the method: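 Compounds titrated against spleen-homogenate alpha-glucosidase, pH 5.0, 1 mM 4-MU-glucoside substrate, 37 C for 40 min. Fluorescence after pH 10 stop, normalised to no-enzyme and enzyme controls; Hill-equation AC50.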
# Potency is read from the fitted curve at half-maximal effect.
row,Structure (SMILES),Potency
1,CC(=O)N1CCN(S(=O)(=O)c2ccc3c(c2)CC(=O)N3)CC1,29.8 µM [inhibitor] (active)
2,C(=C/c1ccc2ccccc2n1)/c1ccc2c(c1)OCO2,inactive
3,Cc1c(OCC(F)(F)F)ccnc1CS(=O)c1nc2ccccc2[nH]1 (stereo unspecified),inactive
4,CCCN1CNc2c(c(=O)[nH]c(=S)n2CCc2cccc(OC)c2OC)C1,15.8 µM (active)
5,O=C(CSc1ccccc1)Nc1nnc(/C=C/c2ccccc2)s1,inactive
6,CC(=O)c1ccc(N2CCN(S(=O)(=O)c3ccc4c(c3)CC(=O)N4)CC2)cc1,1.03 µM [inhibitor] (active) and 520 nM [inhibitor] (active) and 2.06 µM [inhibitor] (active)
7,CC(=O)c1ccc(S(=O)(=O)N2CCOCC2)cc1,inactive
8,CC1S/C(=N\N=C\c2cccc([N+](=O)[O-])c2)N(C(C)(C)C)C1=O (stereo unspecified),inactive
9,O=Cc1ccc(N2CCN(S(=O)(=O)c3ccc4c(c3)CC(=O)N4)CC2)cc1,4.61 µM [inhibitor] (active)
10,CN(CCO)S(=O)(=O)c1ccc2c(c1)C(=NNC(N)=O)c1cc(S(=O)(=O)N(C)CCO)ccc1-2,inactive
11,OC[C@H]1NC[C@H](O)[C@@H](O)[C@H]1O,inactive
12,CCCN1CNc2c(c(=O)[nH]c(=S)n2CCc2cc(C)ccc2C)C1,8.91 µM (active)
13,CN1c2ccccc2-c2nc3ccccc3n2C1c1ccccn1 (stereo unspecified),14.1 µM (active)
14,O=S(=O)(c1ccc(Cl)cc1)N1CCN(c2nc(Nc3cc(Cl)ccc3O)nc3ccccc23)CC1,inactive
15,CCCN1CNc2c(c(=O)[nH]c(=S)n2CCc2cccc(Cl)c2)C1,12.6 µM (active)
16,O=c1cc(-c2ccccc2)[nH]c2[nH]n(-c3ccccc3)c(=O)c12,inactive
17,CC(=O)c1ccc(N2CCN(C(=O)c3ccc4c(c3)CC(=O)N4)CC2)cc1,inactive
18,c1ccc(-c2nc3nc4ccccc4nc3n2CC2CCCO2)cc1 (stereo unspecified),inactive

row,Structure (SMILES),Potency
1,CC(=O)c1cccc(S(=O)(=O)N2CCOCC2)c1,inactive
2,COCCn1c(=NC(=O)c2ccc3c(c2)OCO3)c(C#N)cc2c(=O)n3cccc(C)c3nc21,inactive
3,CC(=O)c1ccc(N2CCN(S(=O)(=O)c3ccc4c(c3)CCC(=O)N4)CC2)cc1,inactive
4,CC1OC(OC2C(CO)OC(OC3C(CO)OC(O)C(O)C3O)C(O)C2O)C(O)C(O)C1NC1C=C(CO)C(O)C(O)C1O (stereo unspecified),inactive
5,COC(=O)c1ccc(S(=O)(=O)N2CCOCC2)cc1,inactive
6,COc1cccc(CCn2c(N)cc(=O)[nH]c2=S)c1OC,inactive
7,COc1ccc(CCn2c(=S)[nH]c(=O)c3[nH]cnc32)cc1OC,inactive
8,Cc1ccc(C(=O)c2sc3c(c2N)c(=O)[nH]c(=O)n3CCc2ccccc2)cc1,inactive
9,C[C@H]1OC(OC2C(O)[C@@H](O)C(OC3C(O)[C@@H](O)C(O)O[C@@H]3CO)O[C@@H]2CO)[C@H](O)C(O)C1N[C@H]1C=C(CO)[C@@H](O)[C@H](O)C1O (stereo partly specified),inactive
10,CCN(CC)c1ccc(/C=N/NC(=O)C(O)c2ccccc2)cc1 (stereo unspecified),inactive
11,COc1ccc(S(=O)(=O)N2CCOCC2)cc1,inactive
12,NC(=NCc1ccccc1)NC(=O)c1nc(Cl)c(N)nc1N,inactive
13,Clc1ncc(C#Cc2ccccc2)c2ncncc12,inactive
14,COc1ccc2cc(C#N)c(=O)oc2c1,inactive
15,O=C(O)c1c[nH]c2ccc(S(=O)(=O)N3CCOCC3)cc12,inactive
16,c1csc(-c2nc(NCC3CCCO3)c3ccccc3n2)c1 (stereo unspecified),inactive
17,Cc1ccc(N/N=C2\CCS(=O)(=O)c3sccc32)cc1,inactive
18,COc1ccc(NS(=O)(=O)c2ccc(O)c(NC(=O)c3cc4c(C)nn(-c5ccc(F)cc5)c4s3)c2)cc1,inactive
